The source of these data is PubChem BioAssay (NCATS).

Assay [1] deals with Alpha-galactosidase A (Homo sapiens) (UniProt P06280). The assay can be described thus: Counterscreen for Glucocerebrosidase Inhibitors: qHTS Assay for Human alpha-Galactosidase at pH 4.5 (AID 992). Also: 0% is about no effect. A digest of the protocol: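 Fluorogenic 1536-well qHTS at pH 4.5 (citrate, Tween-20): 2 nM enzyme, 80 uM 4-MU-alpha-galactoside, 20 min room temperature, NaOH/glycine stop. Titration 0.7 nM to 77 uM, data normalized to no-enzyme and full-activity controls, Hill-fitted AC50.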
Alpha-galactosidase A (Homo sapiens), sequence (P06280 whole entry, looked up): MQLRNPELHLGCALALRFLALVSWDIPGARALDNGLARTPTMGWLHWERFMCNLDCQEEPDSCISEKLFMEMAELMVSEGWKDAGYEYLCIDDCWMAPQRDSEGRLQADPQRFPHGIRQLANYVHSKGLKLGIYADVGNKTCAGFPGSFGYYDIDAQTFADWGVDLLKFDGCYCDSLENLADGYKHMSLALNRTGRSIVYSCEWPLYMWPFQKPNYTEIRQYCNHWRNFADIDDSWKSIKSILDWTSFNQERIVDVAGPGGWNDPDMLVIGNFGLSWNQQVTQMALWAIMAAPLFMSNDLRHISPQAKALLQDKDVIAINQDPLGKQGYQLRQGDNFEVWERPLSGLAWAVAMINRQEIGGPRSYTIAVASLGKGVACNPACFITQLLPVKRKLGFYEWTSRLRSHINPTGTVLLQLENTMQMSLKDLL

Assay [2] addresses alpha-glucosidase (Oryza sativa, rice) (UniProt Q653V4). In words: Counterscreen for Glucocerebrosidase Inhibitors: qHTS Assay for Rice alpha-Glucosidase at pH 5.0 (AID 997).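 Also: 0% = full activity with enzyme and -100% = basal without enzyme.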 A digest of the protocol: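 Endpoint fluorogenic assay at pH 5.0: compounds (0.7 nM to 77 uM) titrated against 4 nM rice enzyme and 400 uM 4-MU-alpha-glucoside for 20 min at room temperature; NaOH/glycine stop, read ex 365/em 440 nm, Hill-fitted AC50.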
In general terms: A counterscreen serves to expose hits that act by an unwanted route or on another target.

Assay [3] is described as follows: qHTS Assay for Lipid Storage Modulators (AID 1519; calls by dose curve; as to activity change, negative = inhibition: % is scaled to controls: 0 for no effect and ±100 for the full control effect). The settings on record: Drosophila S3 cells, BODIPY lipid droplet/cell ratio, laser cytometry, cells loaded with oleic acid. In a few lines:
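Cells seeded at 5,000 per well were treated with compounds over a concentration series and loaded with oleic acid (400 uM, as added). Lipid droplet fluorescence (488 nm excitation, 500-530 nm channel) was read by laser-scanning cytometry and normalized to 20 uM Triacsin C.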
A general note: Quantitative high-throughput screening tests each substance at several concentrations.

For assay [4], the target named is DNA repair nuclease/redox regulator APEX1 (Homo sapiens) (UniProt P27695). The assay can be described thus: qHTS Validation Assay for Inhibitors of the Human Apurinic/apyrimidinic Endonuclease 1 (APE1) (AID 1705;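 also: TAMRA fluorescence gain over two minutes as APE1 cuts a quenched THF abasic duplex; % is scaled to controls: 0 for no effect and ±100 for the full control effect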). In a few lines:
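qHTS, 1536-well. APE1 + cpd 15 min RT → 50 nM TAMRA/BHQ-2 THF-abasic dsDNA substrate → kinetic fluorescence, 3 reads/60 s; delta(read3−read1) = reaction progress. No-enzyme buffer = negative control.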

A short description of assay [5]: Counterscreen for APE1 Inhibitors: Fluorescent Dye Displacement Validation Assay (AID 1707).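 Also: plate controls were ThO with dsDNA and no compound for no effect and ThO without dsDNA for full effect.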 In a few lines: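 Counterscreen flags promiscuous DNA binders: compounds displacing ThO from duplex DNA (abasic THF site, 50 nM) reduce 540 nm emission (480 nm excitation). ThO 250 nM final; Tris-HCl pH 7.5 with NaCl, MgCl2 and Tween-20.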
The nature of assay [6]: Cell Viability - LYMP2-014 (AID 983). Also: nearly all actives have a fitted effect of over 50% in size. Also: potency is read from the fitted curve at half-maximal effect. A digest of the protocol:
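2500 cells/well, 5 hr 37 C; cpd 24 hr 37 C, complete medium; CellTiter-Glo 30 min RT, luminescence; ATP loss = toxicity; AC50 via Hill eqn; tetraoctylammonium bromide positive control.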

Assay [7] in a line: Cell Viability - LYMP2-023 (AID 975).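 Also: cells exposed to compound for 24 hours at 37 °C; nearly all actives have a fitted effect of over 55% in size.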 Also: potency is read from the fitted curve at half-maximal effect. In a few lines: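 CellTiter-Glo luminescence after 30 min at room temperature; decrease in intracellular ATP reflects toxicity. Cells: human lymphoblastoid line, 2500/well, 24 hr compound exposure at 37 C. AC50 fitted to standard Hill equation from concentration-response.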
Assay [8] is described as follows: Cell Viability - LYMP2-002 (AID 977). Also: potency is read from the fitted curve at half-maximal effect. In a few lines:
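Human lymphoblastoid cells, 2500/well, complete medium; 5 h 37 C settle; compound 24 h 37 C; CellTiter-Glo, 30 min RT; luminescence. Decrease in ATP = cytotoxicity; AC50 via Hill equation.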

Assay [9] can be described thus: Cell Viability - LYMP2-006 (AID 978).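 Also: cells exposed to compound for 24 hours; nearly all actives have a fitted effect of over 60% in size.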 Also: potency is read from the fitted curve at half-maximal effect. A digest of the protocol: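 Cells are seeded at 2500 per well and rested 5 hr at 37 C. Compounds are added across a concentration series for 24 hr at 37 C, after which ATP is quantified by luciferase luminescence.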
The nature of assay [10]: Cell Viability - LYMP2-007 (AID 979).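 Also: cells exposed to compound for 24 h before reading; nearly all actives have a fitted effect of over 60% in size.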 Also: potency is read from the fitted curve at half-maximal effect. In a few lines: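 qHTS cytotoxicity: 2500 cells/well, 5 hr 37 C settle, compound 24 hr 37 C, CellTiter-Glo 30 min RT, luminescence. Decrease in ATP = toxicity. AC50 by standard Hill equation; tetraoctylammonium bromide positive control.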
The nature of assay [11]: Cell Viability - LYMP2-012 (AID 982).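 Also: cellular ATP by luciferase luminescence where a drop means cytotoxicity; cells exposed to compound for one day before reading; nearly all actives have a fitted effect of over 55% in size.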 Also: potency is read from the fitted curve at half-maximal effect.
Assay [12] is described as follows: Cell Viability - LYMP2-016 (AID 984).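 Also: cells exposed to compound for 24 hours at 37 °C; nearly all actives have a fitted effect of over 55% in size.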 Also: potency is read from the fitted curve at half-maximal effect. In a few lines:
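Cells were seeded at 2500 per well and rested 5 hr before a 24 hr compound exposure at 37 C. Viability was then gauged as cellular ATP by luciferase luminescence, with AC50 values fitted to the Hill equation.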

A short description of assay [13]: Cell Viability - LYMP2-018 (AID 985). Also: nearly all actives have a fitted effect of over 50% in size. Also: potency is read from the fitted curve at half-maximal effect. A digest of the protocol:
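2500 cells/well; 5 hr 37 C; cmpd 24 hr 37 C, complete medium; CellTiter-Glo 30 min RT; luminescence. Tetraoctylammonium bromide positive control. AC50 via Hill fit.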

A short description of assay [14]: Cell Viability - LYMP2-022 (AID 987). Also: nearly all actives have a fitted effect of over 55% in size. Also: potency is read from the fitted curve at half-maximal effect. In a few lines: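 Luminescent ATP read-out (CellTiter-Glo, 30 min, RT) after 24 hr, 37 C compound exposure of 2500 human lymphoblastoid cells/well in complete medium. Cytotoxicity taken as concentration-dependent ATP loss; AC50 from standard Hill equation.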
Assay [15] is described as follows: Cell Viability - LYMP2-024 (AID 988). Also: nearly all actives have a fitted effect of over 60% in size. Also: potency is read from the fitted curve at half-maximal effect. In a few lines: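 ATP-based luminescence (CellTiter-Glo, 30 min RT) after 24 h compound exposure at 37 C of 2500 lymphoblastoid cells/well; decrease in ATP taken as cytotoxicity. qHTS concentration-response fitted to standard Hill equation for AC50.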
Assay [16] can be described thus: Cell Viability - LYMP2-026 (AID 989). Also: nearly all actives have a fitted effect of over 50% in size. Also: potency is read from the fitted curve at half-maximal effect. In a few lines:
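qHTS cytotoxicity: 2500 cells/well, 5 hr 37 C, compound 24 hr 37 C, CellTiter-Glo 30 min RT, luminescence. Tetraoctylammonium bromide positive control. AC50 via standard Hill fit.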

Assay [17] can be described thus: Cell Viability - LYMP1-002 - Assay at 24 hr (AID 993). Also: potency is read from the fitted curve at half-maximal effect. In a few lines:
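CellTiter-Glo luminescence (intracellular ATP) after 24 h compound exposure, 37 C, in LYMP1-002 human lymphoblastoid cells; decreased ATP taken as cytotoxicity. AC50 from standard Hill fit of concentration-response curves.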

The nature of assay [18]: Cell Viability - LYMP1-002 - Assay at 40 hr (AID 994). Also: nearly all actives have a fitted effect of over 60% in size. Also: potency is read from the fitted curve at half-maximal effect. A digest of the protocol:
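qHTS cytotoxicity; 2500 cells/well, 5 hr 37 C settle, compound 40 hr 37 C. CellTiter-Glo, 30 min RT, luminescence (ATP). Concentration-response, Hill fit → AC50. Pos. ctrl tetraoctylammonium bromide.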

Assay [19] can be described thus: Cell Viability - LYMP2-025 (AID 976).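 Also: plate controls were DMSO only for no effect and tetraoctylammonium bromide control for full effect.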 In a few lines:
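CellTiter-Glo luminescence (cellular ATP) after 24 h compound exposure at 37 C; LYMP2-025 human lymphoblastoid cells, 2500/well, complete medium. Tetraoctylammonium bromide positive control. AC50 by Hill equation fit of qHTS concentration-response.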

Setting [20] is: measured here: cell count channel max response.
[21] abbreviates: measured here: lipid channel max response.

SMILES strings stand for the structures. Where “and” joins values, the source holds several entries; their conditions need not be identical. Equal entries are not always repeated. Results filed as inconclusive are left out. Calls of active or inactive are those of the source. Unless noted, calls follow the shape of the dose curve; as a rule, active = well fitted curve in the direction sought with a large enough effect; inconclusive = small, poorly fitted or top-dose-only effect, or another doubt; inactive = no such curve, though single readings can be large; an effect the other way counts as inactive or inconclusive.

DNA repair nuclease/redox regulator APEX1 (Homo sapiens), sequence (P27695 whole entry, looked up): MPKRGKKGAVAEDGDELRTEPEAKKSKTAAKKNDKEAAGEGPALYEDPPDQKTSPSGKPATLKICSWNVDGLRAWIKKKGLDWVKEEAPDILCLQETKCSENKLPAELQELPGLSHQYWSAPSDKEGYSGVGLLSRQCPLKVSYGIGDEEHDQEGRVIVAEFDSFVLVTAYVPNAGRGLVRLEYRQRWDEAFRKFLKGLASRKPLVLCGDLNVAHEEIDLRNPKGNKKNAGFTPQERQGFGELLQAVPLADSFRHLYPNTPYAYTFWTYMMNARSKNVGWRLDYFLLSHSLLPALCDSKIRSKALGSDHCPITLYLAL

Turning to `NCCS`, the result in assay [1], in [2], in assay [4] and in [5] was inactive. Besides, in assay [3] (at 57.5 µM (top of the series)), the activity change, negative = inhibition is 0.57% (inactive). Besides, the max response is -11.3% in [3] (setting [20]) and -9.57% in assay [3] (setting [21]).
`COC(=O)[C@@H]1[C@H]2C[C@H]3c4[nH]c5ccccc5c4CCN3C[C@@H]2CC[C@@H]1O`: the compound was classed as inactive in [4] and in assay [5].
Regarding `O=c1cc(-c2ccc(O)cc2)oc2cc(O)cc(O)c12`, in [6], the Potency result is “inactive”. In addition, the outcome in [1] and in assay [2] was inactive. Also, the activity change, negative = inhibition in assay [3] (at 57.5 µM (top of the series)) was 5.85% (inactive) and 0.858% (inactive) and 6.23% (inactive). Also, the max response was -3.26% and -4.54% and 14.7% in [3] (setting [20]); 4.46% and -2.56% and 22.7% in assay [3] (setting [21]).
Consider `CC(C)OC(=O)C(C)(C)Oc1ccc(C(=O)c2ccc(Cl)cc2)cc1`, for which the outcome in assay [1], in [2] and in assay [4] was inactive. For the same compound, the activity change, negative = inhibition in [3] (at 25.7 µM (top of the series)) is -4.12% (inactive). For the same compound, the max response in assay [3] (setting [20]) is -11.4%; in [3] (setting [21]) it was -14.8%.
Consider `CC/C(=C(\c1ccccc1)c1ccc(OCCN(C)C)cc1)c1ccccc1`, for which the Potency in [7] is 50.1 µM (active); in assay [8] it was 39.8 µM (active); in assay [9], 50.1 µM (active); in [10] it was 50.1 µM (active); in assay [11], 50.1 µM (active); in assay [6] it was 50.1 µM (active). For the same compound, the Potency was 39.8 µM (active) in [12]; 50.1 µM (active) in assay [13]; 39.8 µM (active) in [14]; 50.1 µM (active) in [15]; 50.1 µM (active) in [16]; 50.1 µM (active) in assay [17]. The Potency in assay [18] was 50.1 µM (active). Further, the call in assay [1], in assay [2], in assay [4] and in [5] was inactive. Also, the activity change, negative = inhibition in assay [3] (at 57.5 µM (top of the series)) is 6.58% (inactive). For the same compound, the max response in assay [3] (setting [20]) worked out at 6.28%; in assay [3] (setting [21]), 15.3%.
Take `CC1(C)CCC2=C(O1)c1ccccc1C(=O)C2=O`: the call in [1], in assay [2], in assay [4] and in assay [5] was inactive.
As to `C[N+](C)(C)CCCCCC[N+](C)(C)C`, the result in assay [1], in assay [2], in assay [4] and in [5] was inactive. Also, the activity change, negative = inhibition in assay [3] (at 25.7 µM (top of the series)) is -1.97% (inactive); in assay [3] (at 57.5 µM (top of the series)) it was 11.8% (inactive) and 0.867% (inactive) and 2.49% (inactive).
With `CCn1cc(C(=O)O)c(=O)c2ccc(C)nc21`, the Potency entry in assay [7], in assay [8], in assay [9], in [10], in assay [11] and in assay [6] was “inactive” throughout. Further, the Potency result in [12], in [13], in [14], in [15], in assay [16] and in [17] was “inactive” each time. In assay [18], the Potency result was “inactive”. Moreover, in [19], the compound was called inactive.
On to `CCCCC1C(=O)N(c2ccccc2)N(c2ccccc2)C1=O`, for which the Potency result in assay [7], in assay [8], in [9], in assay [10], in [11] and in assay [6] was “inactive” in each case. Also, the Potency result in assay [12], in assay [13], in assay [14], in assay [15], in assay [16] and in assay [17] was “inactive” each time. For the same compound, the Potency result in assay [18] is “inactive”. Besides, the outcome in assay [19], in assay [1], in assay [2], in assay [4] and in [5] was inactive.
As to `C[N+](C)(C)CC(=O)O`, the call in [1] and in [2] was inactive.
Regarding `CCCNC(=O)NS(=O)(=O)c1ccc(Cl)cc1`, the Potency result in assay [7], in assay [8], in assay [9], in [10], in assay [11] and in [6] was “inactive” in each case. The Potency entry in assay [12], in assay [13], in assay [14], in assay [15], in assay [16] and in assay [17] was “inactive” each time. Further, the Potency entry in [18] is “inactive”. The compound was called inactive in assay [19], in [1], in assay [2], in assay [4] and in assay [5]. The activity change, negative = inhibition in assay [3] (at 25.7 µM (top of the series)) is -1.71% (inactive). For the same compound, the max response in [3] (setting [20]) turned out to be 8.45%; in assay [3] (setting [21]), 7.5%.
